Screening results deposited in PubChem BioAssay by National Center for Advancing Translational Sciences (NCATS).
Compounds with a hit are over-represented: about 21% of the library has one in this group of screens.
Shiga toxin inh: blocks Shiga toxin action in Vero cells. Vero cells, Shiga toxin protein synthesis inhibition reporter. inhibition, % at 38.7 µM. 9.2% of 290,000 active. AID 2315; in the data active = inhibition mostly above about 28%, no sharp cut-off; inactive = mostly below about 43%
NS1 inh: influenza NS1 inhibition. Potency, µM (series often up to 46.1 µM). 0.4% of 270,000 active. AID 2326; also: actives are rising curves; nearly all actives have a fitted effect of over 50% in size
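Compounds were scored for reversing the slow growth caused by influenza A NS1 in S. cerevisiae, measured by optical density at 600 nm. Assay medium contained 2% galactose at pH 6.0; NS1-free yeast of the same strain were the positive control.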
SARS PLpro yeast: blocks SARS-CoV papain-like protease in a yeast assay; S. cerevisiae expressing SARS-CoV PLpro, growth rescue; Potency, µM (highest dose often 32.9 µM), usual class: activators; 0.19% of 330,000 active; AID 485353; also: nearly all actives have a fitted effect of over 55% in size
Cycloheximide cs: counter-screen for Shiga toxin inhibitors: cycloheximide protein synthesis inhibition. 12% of 300,000 active. cell reporter, cycloheximide protein synthesis inhibition counterscreen. AID 2314. max response, %; in the data active = max response mostly above about 13%, no sharp cut-off; inactive = mostly below about 14%; also: read at 38.3 µM for the half of the compounds with a filed dose
Pf growth 96h: P. falciparum growth inhibition at 96 hours | P. falciparum luciferase reporter growth, 96 h | Potency, µM (top dose mostly 28.7 µM), actives largely listed as inhibitors | 6.9% of 320,000 active | AID 504834; active = well fitted inhibition curve with a large enough effect; inconclusive = small, poorly fitted or top-dose-only effect, or another doubt; inactive = no such curve, though single readings can be large or run the other way
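Erythrocytes infected with luciferase-expressing P. falciparum were dispensed at 2% hematocrit and 0.05% parasitemia (final), then incubated with compounds 96 hours at 37 C in 5% CO2. Luminescence after detection reagent addition reported growth.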
Pf growth 48h: P. falciparum growth inhibition at 48 hours (one generation). 5.9% of 310,000 active. Potency, µM (highest dose often 28.7 µM), actives largely listed as inhibitors. P. falciparum luciferase growth in erythrocytes, 48 h. AID 504832; active = well fitted inhibition curve with a large enough effect; inconclusive = small, poorly fitted or top-dose-only effect, or another doubt; inactive = no such curve, though single readings can be large or run the other way
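Here the parasites carry a stable luciferase gene and grow inside erythrocytes in Albumax-based RPMI medium with compound for one erythrocytic cycle. Activity is scored as loss of luminescent signal.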
Numbers stand for hits; . = inactive; ? = inconclusive; / = no result given; [ ] = another dose, or the depositor's remark. Unless noted, calls follow the shape of the full dose curve.

SMILES	Shiga toxin inh	NS1 inh	SARS PLpro yeast	Cycloheximide cs	Pf growth 96h	Pf growth 48h
CCn1c2ccccc2c2cc(NC(=O)CN(C)CC(=O)Nc3ccc(N4CCOCC4)cc3)ccc21	.	.	.	.	14.7µM	.[1.15 µM]
CC1(C)CC(=O)C2=C(C1)N(c1ccccc1)C(N)=C(C#N)C2c1ccccc1 (stereo not given)	.	.	.	.	?	?
Cc1cccnc1NC(=O)C1COc2ccccc2O1 (stereo not given)	.	/	.	.	?	.
CSCCC(NC(=O)c1ccco1)C(=O)N1CCN(C(c2ccccc2)c2ccccc2)CC1 (stereo not given)	/	/	.	/	2.1µM	8.3µM
COc1ccccc1Cn1nnc2c(=O)[nH]c(C3CCN(C(=O)c4ccc(F)cc4)CC3)nc21	.	.	.	.	.	11.7µM
NC(=O)CCC(NC(=O)c1ccc(Cl)cc1)C(=O)O (stereo not given)	.	/	.	.	.	.
CCOC(=O)[C@@H]1[C@H]2COc3ccccc3[C@@H]2N2C(=O)N(c3cccc(Cl)c3)C(=O)[C@@]12C	.	.	.	.	10µM	.
CC(=O)N1CCN(CCS(=O)(=O)c2ccc(Br)cc2)CC1	/	/	.	/	.	.
Cc1cccc(CSC2=NN3CCCC(=O)N=C3S2)c1	56	.	.	43	.	.
Cc1nnc(SCc2c(Cl)cccc2Cl)s1	60	.	.	32	.	.
CCc1ccc2c(COC(=O)C3CC(=O)N(CCc4ccccc4)C3)cc(=O)oc2c1 (stereo not given)	/	/	.	/	.	.
CNC(=O)C1=C(C)Nc2nc3ccccc3n2C1c1cccc(OC)c1 (stereo not given)	.	.	.	.	.	/
Cc1ccnc(NC(=O)CCS(=O)(=O)c2ccccc2)c1	.	.	?	18	.	.
COc1cccc(CCC(=O)N2CCC(n3nccc3NC(=O)CC(C)C)CC2)c1	.	.	.	.	.	.
Fc1ccccc1N1CCN(c2nc3ccccc3n3nnnc23)CC1	.	.	.	14.3	.	.
COc1cc(NC(=O)CSc2ccc(-c3ccccn3)nn2)cc(OC)c1	.	.	.	.	?	?
Cc1ccc(C)c(NC(=O)CCC(=O)NNS(=O)(=O)c2ccc(Cl)cc2)c1	/	/	.	/	.	.
O=c1[nH]c(O)c(N=Nc2ccc3c(c2)OCCO3)c(=O)[nH]1	88	/	.	32	.	.
Cc1cc(C)nc(NS(=O)(=O)c2ccc(NC(=O)c3snnc3C)cc2)n1	.	.	.	.	.	.
Cc1ccc(C(=O)N(CCN2CCCCC2)CC2CCCN(C3CCCC3)C2)s1 (stereo not given)	71.7	.	?	32.9	.	?
Cc1ccc(C2(C)CC(C)(C)N(C(=O)CSc3nnc(C)s3)c3ccccc32)cc1 (stereo not given)	.	.	.	.	?	13µM
O=C(Nc1cccc(Cl)c1)Nc1ccc2c(c1)C(=O)OC2	.	.	.	.	.	.
NC(=O)c1ccccc1NC(=O)/C=C/c1c(Cl)cccc1Cl	142.9	.	.	27.4	13.1µM	.
O=C1CC(NNc2ccccc2)C(=O)N1c1ccc(N2CCCCC2)cc1 (stereo not given)	.	.	.	.	.[1.15 µM]	.
CC(C)c1ccc(NC(=O)C2CCN(C(=O)[C@@H]3Cc4ccccc4CN3)CC2)cc1	46	.	.	23	.	.
Cc1cc(Nc2ccc(Br)c(C)c2)n2nc(C)nc2n1	.	.	.	.	10µM	0.26µM
COc1ccccc1C(=O)NCCSCc1c(F)cccc1Cl	.	.	.	23	10µM	?
O=C(Nc1nccs1)C1CC(=O)N(c2ccc(Cl)cc2)C1 (stereo not given)	.	/	.	.	.	.[5.75 µM]
COc1ccc(NC(=O)[C@H](C)NC(=O)C2CCN(S(=O)(=O)c3ccc(C)cc3)CC2)cc1	.	.	.	.	?	.
